Measured values published in PubChem BioAssay (NCI).
About 83,000 compounds went through this panel and 20% of them were active in at least one assay; those are over-represented in the sample as a whole.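 Growth was measured after 48 h exposure to one concentration of compound in 96-well plates. Values under 10 count as active.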 Unmarked numbers belong to inactive results. Active and inactive are the calls of the source.

Legend:
Assay in all cases: NCI-60 one-dose screen, 48 h (100 = growth as untreated, 0 = no growth, -100 = all killed)
Settings in all cases: 10 µM unless noted
SR leukemia = tested on: SR leukemia
RPMI-8226 leukemia = tested on: RPMI-8226 leukemia
OVCAR-8 ovarian = tested on: OVCAR-8 ovarian
OVCAR-4 ovarian = tested on: OVCAR-4 ovarian
SK-OV-3 ovarian = tested on: SK-OV-3 ovarian
IGROV1 ovarian = tested on: IGROV1 ovarian
OVCAR-3 ovarian = tested on: OVCAR-3 ovarian
HS 578T breast = tested on: HS 578T breast
NCI/ADR-RES ovarian = tested on: NCI/ADR-RES ovarian
T-47D breast = tested on: T-47D breast
BT-549 breast = tested on: BT-549 breast
MDA-MB-435 melanoma = tested on: MDA-MB-435 melanoma
SW-620 colon = tested on: SW-620 colon
MCF7 breast = tested on: MCF7 breast
HCT-116 colon = tested on: HCT-116 colon
HCC-2998 colon = tested on: HCC-2998 colon
KM12 colon = tested on: KM12 colon
OVCAR-5 ovarian = tested on: OVCAR-5 ovarian

| Compound | growth (SR leukemia) | growth (RPMI-8226 leukemia) | growth (OVCAR-8 ovarian) | growth (OVCAR-4 ovarian) | growth (SK-OV-3 ovarian) | growth (IGROV1 ovarian) | growth (OVCAR-3 ovarian) | growth (HS 578T breast) | growth (NCI/ADR-RES ovarian) | growth (T-47D breast) | growth (BT-549 breast) | growth (MDA-MB-435 melanoma) | growth (SW-620 colon) | growth (MCF7 breast) | growth (HCT-116 colon) | growth (HCC-2998 colon) | growth (KM12 colon) | growth (OVCAR-5 ovarian) |
| --- | --- | --- | --- | --- | --- | --- | --- | --- | --- | --- | --- | --- | --- | --- | --- | --- | --- | --- |
| CC(C)[C@H]1COC(=O)N1[C@@H]1C(=O)N([C@@H](CCC(=O)N2CCN(C3CCCC3)CC2)C(=O)N[C@@H]2CCCc3ccccc32)[C@@H]1/C=C/c1cccc(Br)c1 | -18.9% (active) | 14.6% | 62.1% | 53.9% | 52.7% | 32% | 45.1% | 51.9% | 53% | 39.9% | 27.6% | 30.2% | 45.2% | 23% | 14.3% | 30.8% | 35.6% |  |
| CN1CCCCC1CCN1c2ccccc2Sc2ccc(Br)cc21 (stereo not given) | -32% (active) | 46% | 62.3% | 59.4% | 69.6% |  | 77.9% | 81% | 73.2% | 77.9% | 68.5% | 20.4% | 79.6% | 21% | 28.8% | 51.3% | 60.7% | 85.9% |
| O=C(/C=C/c1ccc(B(O)O)cc1)/C=C/c1ccc(B(O)O)cc1 | 8.8% (active) | -23.5% (active) | 72.2% |  | 46.8% | -73.3% (active) | 27.8% |  | 91.7% | 27% | -11.8% (active) | -46.6% (active) | -25.2% (active) | 3.78% (active) | -94.4% (active) | -77.1% (active) | -86.7% (active) | 92.8% |
| CC(C)C1=C[C@@]23CC[C@@H]4[C@](C)(CCC[C@@]4(C)C(=O)OCC#CCN4CCCC4)[C@H]2C[C@@H]1[C@H]1C(=O)OC(=O)[C@H]13 | 92% | 80.3% | 115% | 92% | 90.5% |  | 94.2% | 99.2% | 99.3% | 73.9% | 87.7% | 102% | 109% | 84.7% | 88.8% | 108% | 87.3% | 97.3% |
| COc1ccc(CN2C(=O)/C(=C\c3cc(OC)c(OC)c(OC)c3)c3cc(OC)ccc32)cc1 | -31.1% (active) | -35.9% (active) | -43.2% (active) | 27.2% | 7.88% (active) |  | -10.8% (active) | 9.55% (active) | 6.96% (active) | -0.59% (active) | 27.1% | -0.0336% (active) | -64.1% (active) | 7.67% (active) | -79.6% (active) | 74.1% | -86% (active) | 15% |
| COc1ccc(-c2nn(-c3ccccc3)cc2/C=C/C(=O)OCc2cn(-c3ccc(F)c(Cl)c3)nn2)cc1 | 88.3% | 75.2% | 80.1% | 66.9% | 85.3% |  | 68.2% | 88% | 73.9% | 48.3% | 101% | 65.3% | 100% | 71% | 84.8% | 98.7% | 93.9% | 106% |
| O=S(=O)(NCCCNc1cc(-c2cn(-c3ccccc3)nc2-c2cccc(O)c2)ccn1)c1ccccc1 | 35.5% | 32.1% | 46.1% | 59.8% | 66.4% | 59.2% | 58.9% | 46.9% | 51.3% | 18.4% | 44.1% | 52.3% | 25.5% | 31.6% | 40% | 22.1% | 30.1% |  |
| CCN(CC)Cc1cc(Nc2c3ccc(Cl)cc3nc3c(C)cccc23)ccc1O | -18.9% (active) | -14.6% (active) | -42.6% (active) | -96% (active) | -10.3% (active) |  | -71.6% (active) | -24.4% (active) | -49.8% (active) | -70.5% (active) | -54.3% (active) | -89.6% (active) | -14% (active) | -61.6% (active) | -73.2% (active) | -95% (active) | -45.4% (active) | -37.7% (active) |
| Cc1ccc2c(c1)n([O-])c1cc(Cl)ccc1[n+]2=O | 5.98% (active) | 104% | 108% | 82.6% | 122% |  | 92.6% | 135% | 104% | 93.9% | 108% | 96.8% | 119% | 108% | 84.2% | 120% | 105% | 102% |
| COc1ccc(-c2cnoc2-c2cc(OC)c3c(c2)OCCO3)cc1 | 3.75% (active) | -8.88% (active) | 9.43% (active) | 50.4% | 11.7% |  | -18.6% (active) | 45.7% | 3.01% (active) |  | 3.85% (active) | -27.9% (active) | 19.5% | 12.4% | -12.3% (active) | 8.32% (active) | 3.62% (active) | 31.9% |
| CC1=C(NCCN2CCCC2)C(=O)c2c(OCc3cccc(Cl)c3)cccc2C1=O | 14.1% | 60.9% | 79.7% | 73.1% | 95.2% | 71.8% | 85% | 72.4% | 78.7% | 59.9% | 14.5% | 61.8% | 85.1% | 57.5% | 43.9% | 84.4% | 81% |  |
| CCCCN(CC)CCCCCCCCCCN1CCCc2cc(OC)ccc21 | -31.7% (active) | -18.4% (active) | 87.5% | 101% | 88.9% |  | 13.6% |  | 25.9% | 93.6% | 89.3% | 14.5% | 22.7% | 99% | 69.7% | -26% (active) | -1.91% (active) | 78.8% |
| CCN(CC)c1ccc(CNc2cc(C)nc3ccc(OC)cc23)cc1 | -22.2% (active) | -33.7% (active) | 81.4% | 71.9% | 84.7% |  | 51.6% |  | 33.9% | 80% | 79.6% | -16.5% (active) | -74.6% (active) | 76.7% | 54.8% | -92.6% (active) | 28.4% | 96.3% |
| CCCC(=O)Oc1ccc(/C(=C(/CC)Cc2ccccc2)c2ccc(OCCN3CCCC3)cc2)cc1 | 1.36% (active) | 33.3% | 96.4% | 68.4% | 97% | 74% | 74.1% | 82.7% | 69.9% | 48.9% | 85.3% | 57.1% | 80.5% | 24.9% | 68.7% | 42.6% | 70.8% |  |
| CC/C=C\C[C@H](O)C/C=C1/C(=O)C=C[C@@H]1C/C=C\CCCC(=O)NC | -27% (active) | -3.18% (active) | 11.1% | 44.4% | 11.4% |  | 4.67% (active) | 47.7% | 6.92% (active) | -0.635% (active) | -4.05% (active) | 15.2% | 7.47% (active) | 8.89% (active) | -65% (active) | -90.7% (active) | -44.3% (active) | 20.2% |
| COc1cc(C2CC(=O)c3c(C)nn(-c4nc5ccccc5[nH]4)c3C2)cc(OC)c1OC (stereo not given) | 87.7% | 92.1% | 25.7% | -35.4% (active) | 17.9% |  | 67.2% | 43.1% | 64.9% | 60% | 77.7% | 99.8% | 99.6% | 76.4% | 68.7% | 82.4% | 102% | 90.4% |
| C[C@@]1(N2C(=O)OC[C@@H]2c2ccccc2)C(=O)N([C@H](CC(=O)N2CCC(N3CCCCC3)CC2)C(=O)NCc2cccc(C(F)(F)F)c2)[C@@H]1/C=C/c1ccccc1 | -38.4% (active) | 37.1% | 89.8% | 66.3% | 78.9% |  | 73.2% | 66.1% | 81.8% | 27.4% | 78.1% | 1% (active) |  | 25.3% | 44.9% | 47.3% | 55.9% | 115% |
| COC(=O)C12C3C(=O)N(c4ccc(OC)cc4)C(=O)C3C(c3cn(-c4ccccc4)nc3C)N1[C@H](c1cn(-c3ccccc3)nc1C)[C@@H]1C(=O)N(c3ccc(OC)cc3)C(=O)[C@@H]12 (stereo not given in full) | 91% | 106% | 99% | 108% | 101% | 107% | 104% |  | 97.4% | 102% | 113% | 102% | 100% | 102% | 104% |  | 106% | 103% |
